Bioassay records deposited in PubChem by Sanford-Burnham Center for Chemical Genomics.
The list is not random: actives were taken first. Their share in the collection is about 4.1%.
MPTP block: blocks calcium-induced mitochondrial swelling. isolated mouse mitochondria, Ca2+ swelling absorbance, 30 min. AID 602449. inhibition, % at 10 µM. 360,000 compounds, 1.4% hits;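 active means inhibition of 50% or more, scaled per plate between neutral and stimulator controls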;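 further: 0% = DMSO wells given calcium and 100% = 1 mM EGTA wells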
FAS TE block: inhibitors of human fatty acid synthase thioesterase domain. 360,000 compounds, 0.67% hits. inhibition, % at 15 µM. recombinant FAS-TE, OMFH fluorogenic substrate, fluorescence endpoint. P49327. AID 602261;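 active means compounds whose normalised, plate-corrected inhibition of enzyme fluorescence in the single-dose primary screen is 50% or more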;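 further: 0% = DMSO with enzyme and 100% = substrate without enzyme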
beta cell repl: induces beta-cell replication in MIN6 cells; MIN6 cells proliferation, ATPlite luminescence, 48 h; cells starved in 0.2% serum; 100% = growth in 10% serum; proliferation, % at 10 µM; 330,000 compounds, 0.29% hits; AID 2380;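 active means compounds whose signal lies at least 3.5 SD above the mean of all wells on their plate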;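 further: 0% = DMSO-treated cells in low-serum medium and 100% = 10% serum control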
NR3A LBD binder: modulators (binders) of human NR3A ligand-binding domain | 340,000 compounds, 2.5% hits | NR3A LBD differential scanning fluorimetry, Tm shift; 0% = protein alone, 100% = glycine-bound protein | Tm shift relative to glycine control, % at 25 µM | AID 1259313;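 active means melting temperature shift of at least 10% of the positive control shift, at one fixed dose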
p-CIP stab down: compounds decreasing mouse p/CIP protein stability | Q05BA5 | F442A p/CIP-EGFP cells, EGFP fluorescence, 16 h | decrease of EGFP signal, % at 10 µM | 290,000 compounds, 0.01% hits | AID 1984;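 active means EGFP signal decrease of at least 30% at 10 µM or well 3 SD below plate mean, unless failing retest; inactive means the rest, including hits failing retest or dose response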
Target sequence (Q05BA5 1-1403): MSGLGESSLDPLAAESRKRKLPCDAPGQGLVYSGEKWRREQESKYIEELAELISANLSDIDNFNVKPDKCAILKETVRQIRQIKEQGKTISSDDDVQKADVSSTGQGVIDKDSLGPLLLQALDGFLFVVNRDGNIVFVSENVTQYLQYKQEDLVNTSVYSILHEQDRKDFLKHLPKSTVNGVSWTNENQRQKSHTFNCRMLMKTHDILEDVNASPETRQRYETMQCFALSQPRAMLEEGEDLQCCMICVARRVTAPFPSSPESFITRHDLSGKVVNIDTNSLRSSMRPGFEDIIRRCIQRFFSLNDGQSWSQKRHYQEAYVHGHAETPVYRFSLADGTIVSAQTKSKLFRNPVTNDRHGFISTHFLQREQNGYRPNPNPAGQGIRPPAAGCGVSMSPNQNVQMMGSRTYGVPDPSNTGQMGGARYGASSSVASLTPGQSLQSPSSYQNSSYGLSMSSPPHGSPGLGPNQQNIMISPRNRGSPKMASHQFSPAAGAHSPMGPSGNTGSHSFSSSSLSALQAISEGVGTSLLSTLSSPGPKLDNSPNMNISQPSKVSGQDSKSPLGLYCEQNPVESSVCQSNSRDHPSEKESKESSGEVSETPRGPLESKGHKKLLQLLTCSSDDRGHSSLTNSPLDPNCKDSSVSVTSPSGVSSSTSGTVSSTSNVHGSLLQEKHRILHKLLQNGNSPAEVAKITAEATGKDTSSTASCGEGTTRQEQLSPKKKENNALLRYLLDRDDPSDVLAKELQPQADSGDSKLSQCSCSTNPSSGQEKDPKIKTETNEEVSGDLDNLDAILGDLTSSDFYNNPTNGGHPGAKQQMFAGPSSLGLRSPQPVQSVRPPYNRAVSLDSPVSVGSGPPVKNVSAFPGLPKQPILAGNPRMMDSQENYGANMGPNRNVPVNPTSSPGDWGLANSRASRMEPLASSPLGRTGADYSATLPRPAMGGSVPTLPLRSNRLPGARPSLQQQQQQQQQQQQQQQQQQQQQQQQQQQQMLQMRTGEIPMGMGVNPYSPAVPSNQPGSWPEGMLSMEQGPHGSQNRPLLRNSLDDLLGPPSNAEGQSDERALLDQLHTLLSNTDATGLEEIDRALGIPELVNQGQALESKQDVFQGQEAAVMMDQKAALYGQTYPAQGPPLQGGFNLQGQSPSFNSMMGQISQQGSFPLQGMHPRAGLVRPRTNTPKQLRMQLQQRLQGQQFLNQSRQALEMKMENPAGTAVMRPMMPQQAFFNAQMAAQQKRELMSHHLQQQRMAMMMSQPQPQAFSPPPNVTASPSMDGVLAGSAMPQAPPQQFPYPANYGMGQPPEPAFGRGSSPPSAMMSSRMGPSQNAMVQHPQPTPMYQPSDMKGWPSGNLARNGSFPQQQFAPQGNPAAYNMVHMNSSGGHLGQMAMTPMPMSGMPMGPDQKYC
Numbers without * were called inactive; x = no result given.

SMILES	MPTP block	FAS TE block	beta cell repl	NR3A LBD binder	p-CIP stab down
C=CCn1c(NCCc2ccccc2)nc2c1c(=O)n(C)c(=O)n2C	46	-10	-2	6	-31
O=C(NCc1cccc(C(F)(F)F)c1)c1csc([C@H]2C[C@H](O)[C@@H](CO)O2)n1	0	-3	x	x	x
Cc1ccc(/C=N/NC(=O)c2nnn(-c3nonc3N)c2CN(C)C)s1	0	-8	-3	3	-19
CCNC(=S)Nc1ccc(-c2nc3ccccc3[nH]2)cc1	-2	-1	-2	28*	-7
Cc1noc(C)c1S(=O)(=O)NC(=O)C1(C)CCN1C(=O)Cc1ccc(-c2ccccc2)cc1 (stereo unspecified)	1	-10	x	x	x
COc1c(C(=O)NNC(=O)c2ccccc2)csc1Br	1	-7	-2	12*	-17
CC(=O)c1cccc(NC(=O)Nc2ccc3c(c2)OCO3)c1	1	-5	-3	13*	-8
COC(=O)CCCC[C@@H]1O[C@H](CCc2ccccc2)Cc2[nH]c(=S)[nH]c(=O)c21	0	11	x	x	x
O=C(COc1ccc(S(=O)(=O)N2CCOCC2)cc1)Nc1cccc([N+](=O)[O-])c1	0	24	0	19*	-16
CC(C)Oc1ccc(C(=O)Nc2ccc(Cl)c(S(=O)(=O)Nc3ccc(Cl)cc3)c2)cc1	41	31	0	20*	-3
COc1cccc(NC(=O)CN(C)C(=O)c2ccc(Cl)c(S(=O)(=O)N3CCCCCC3)c2)c1	-1	18	-5	-8	x
CCOC(=O)C1CCCN(C(=O)c2cccnc2Oc2ccccc2)CC1 (stereo unspecified)	0	-10	x	x	x
Cc1ccc(C(=O)Nc2ccccc2Sc2ccccc2)cc1	-2	-6	0	0	-7
COC(=O)c1sccc1NC(=O)Cc1ccc(Br)cc1	-1	25	0	12*	-18
CCOC(=O)c1c(NC2OC(=O)c3c2ccc(OC)c3OC)sc(C(=O)OC(C)(C)C)c1C (stereo unspecified)	0	14	2	18*	1
Cc1ccccc1NS(=O)(=O)c1ccc(-c2ccc(=O)[nH]n2)o1	0	-8	-2	15*	6
COc1ccc(CCNC(=O)c2cnn3ccccc23)c(OC)c1OC	-2	-1	0	0	-27
Cc1ccc(NC(=O)c2ccc3c(c2)OCO3)cc1Cl	1	13	0	17*	-4
CCOC(=O)C(C)Sc1nc2c(c(=O)[nH]c(=O)n2C)n1CCc1ccccc1 (stereo unspecified)	-1	-4	0	-13	-8
Nc1nc(-c2ccccc2)cn1/N=C/c1ccccc1	2	-2	-2	-18	9
Cn1nnc2cc(C(=O)Nc3ccc4ccccc4c3)ccc21	1	-6	-3	21*	-5
O=C(/C=C/c1ccccc1)Nc1cccc(C(=O)NCCCCc2ccccc2)c1	3	12	x	27*	x
COc1ccc(C2(c3ccc(OC)cc3)NC(=O)N(CC(=O)NCC(C)c3ccccc3)C2=O)cc1 (stereo unspecified)	0	20	-7	25*	x
CC(=O)Nc1ccc(-c2ccnc3c2CC(C)(C(=O)Nc2cccc(Oc4ccccc4)c2)O3)cc1 (stereo unspecified)	0	22	x	x	x
CCOC(=O)C1CCN(c2cc3c(cc2NC(=O)c2ccccc2F)n(C)c(=O)n3C)CC1	1	-7	0	-3	9
SMILES	MPTP block	FAS TE block	beta cell repl	NR3A LBD binder	p-CIP stab down
COc1cc(OC)c2c(c1)OC(=O)CC2c1ccc(C)cc1 (stereo unspecified)	-2	7	x	-1	x
COc1cccc(CN(C)C(=O)c2cccc(OC3CCN(C4CCCC4)CC3)c2)c1	1	-6	1	-1	-4
COc1ccc(C(=O)N2CCCC(c3cc(C(=O)Nc4ccccc4)no3)C2)cc1 (stereo unspecified)	1	-4	x	x	x
COc1cc(/C=C(\C#N)c2nc3ccc(C)cc3[nH]2)c([N+](=O)[O-])cc1OC	0	2	-1	-6	-14
CC(Oc1ccc(Cl)cc1Cl)C(=O)NNC(=O)c1cccnc1 (stereo unspecified)	-1	-5	1	-2	0
Cc1ccc2nc(SCc3ccc([N+](=O)[O-])cc3)[nH]c2c1	2	58*	-4	-8	-15
COc1ccc(C(=O)Nc2ccc3ccccc3c2)cc1	1	3	-5	21*	-5
O=C(NC(NC(=S)Nc1ccccc1C(=O)O)C(Cl)(Cl)Cl)c1cccc([N+](=O)[O-])c1 (stereo unspecified)	6	8	-1	16*	-3
CCc1ccc(-c2nc(CS(=O)CC(=O)NCc3ccco3)c(C)o2)cc1 (stereo unspecified)	-2	-2	-1	0	-3
COC(=O)[C@]12CCCCC=C1N(CCc1ccc(OC)c(OC)c1)C(=O)[C@H](CC(=O)N1CCOCC1)C2	0	x	x	x	x
Cc1ccc(C)c(NC(=O)CSc2nc(N)c(NC(=O)c3cccs3)c(=O)[nH]2)c1	-1	-7	x	-1	-4
CN1C[C@@H]2[C@@H]3C(=O)N(C)C(=O)[C@@H]3[C@](C)(C1=O)N2C(=O)c1ccc(F)cc1	-1	-8	x	10*	x
COc1ccc(NC(=O)Nc2ccc(N(C)C)cc2)cc1	4	-6	-5	12*	-4
CC1=C(C(=O)N(C(C)C)C(C)C)CC(CC(=O)NC2CCCCC2)C(=O)N1Cc1ccc(F)cc1 (stereo unspecified)	1	-3	x	x	x
COc1ccc2nc(Nc3ccccc3OC)sc2c1	-6	11	-5	19*	-4
N/C(=N\OC(=O)CCCCCN1C(=O)c2ccccc2C1=O)c1ccccn1	0	-3	-2	-2	-4
N#CC1=C(N)Oc2c(O)cc3ccccc3c2C1c1ccsc1 (stereo unspecified)	6	31	-4	12*	6
O=C(NC1CCCC1)C(c1ccccc1)n1c(-c2cccc3ccccc23)nc2ccccc21 (stereo unspecified)	2	x	x	x	x
COc1cc(C(=O)NCc2ccccc2)ccc1OC(F)F	1	-1	-1	5	-10
Cc1ccc2nc(SCc3ccc([N+](=O)[O-])cc3)nc(C)c2c1	1	36	-2	13*	-6
CC(C)CCn1c(-c2nonc2N)nc2ccccc21	1	17	4	-24	-9
COC(=O)c1ccc(N/N=C/c2cc([N+](=O)[O-])cc(OC)c2O)cc1	1	6	-2	30*	-12
CC(C)C[C@@H](CN1CCCC1CN1C(=S)NC[C@@H]1Cc1ccc(O)cc1)N1C[C@H](Cc2ccc(O)cc2)N(CC2CCCCCC2)C1=S (stereo partly specified)	4	-110	x	36*	x
O=C(Cc1nnc(NC(=O)c2ccccc2)s1)N/N=C/c1cccc(O)c1	2	-2	-2	41*	11
Nc1ncnc2c1ncn2[C@@H]1O[C@H](CNC(=O)[C@@H]2CCN2)[C@@H](O)[C@H]1O	-1	-7	x	15*	x
